CYP2C9 inh – blockers of cytochrome P450 2C9 activity – biochemical, luminescence, ADME assay, primary screen; AID 777, 2007; CYP2C9 Supersomes, luciferin-H conversion; inhibition, % at 5 µM; P11712; hit rate 20% among 96,000;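 active = blocking of liver enzyme CYP2C9 beyond about 50% at 5 µM, limit read from the data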
Target sequence (P11712 whole entry, looked up): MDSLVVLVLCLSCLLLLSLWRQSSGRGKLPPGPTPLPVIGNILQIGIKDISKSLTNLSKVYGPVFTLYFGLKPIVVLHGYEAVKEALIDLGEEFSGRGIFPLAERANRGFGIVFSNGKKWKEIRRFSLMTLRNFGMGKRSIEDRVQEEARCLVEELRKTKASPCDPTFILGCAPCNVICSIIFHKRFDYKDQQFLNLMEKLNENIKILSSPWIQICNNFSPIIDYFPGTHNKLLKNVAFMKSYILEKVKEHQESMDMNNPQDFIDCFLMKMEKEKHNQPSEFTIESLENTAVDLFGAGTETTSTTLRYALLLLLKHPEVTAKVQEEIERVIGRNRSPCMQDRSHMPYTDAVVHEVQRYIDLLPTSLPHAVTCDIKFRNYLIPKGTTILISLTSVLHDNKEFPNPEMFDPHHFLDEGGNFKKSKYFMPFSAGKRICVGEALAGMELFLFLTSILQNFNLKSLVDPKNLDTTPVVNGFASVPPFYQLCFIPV
CYP2C19 activ – human CYP2C19 activators, primary screen, biochemical, luminescence; Cytochrome P450 2C19 (Homo sapiens), P33261; recombinant CYP2C19, luciferin-H EGE luminescence; hits give high values; 0 = fully inhibited enzyme, 1 = untreated enzyme; activation factor at 5 µM; 96,000 tested, under 10 active;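 active = activation factor of at least 2 at 5 µM in the primary screen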;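 note: 0 = wells with 2.5 mM tranylcypromine and 1 = vehicle-only wells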
Cav3 T inh – Cav3.2 calcium influx blockers – cell-based, Fluo-4 calcium fluorescence, FDSS, MLSMR library, primary screen; Voltage-dependent T-type calcium channel subunit alpha-1H (Homo sapiens), O95180; B-score at 10 µM; hit rate 4% among 100,000; Cav3.2-expressing cells; hits give low values;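 active = single-dose well whose peak fluorescence ratio is a statistical outlier from its plate by either plate-standardised score or position-corrected B-score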
CYP2C19 inh – blockers of cytochrome P450 2C19 activity – biochemical, luminescence, ADME assay, primary screen. CYP2C19 Supersomes, luciferin-H EGE luminescence, 30 min. P33261. hit rate 21% among 96,000. inhibition, % at 5 µM;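 active = CYP2C19 inhibition above a set limit at 5 µM in the primary screen, cut at about 50% in these data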;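 note: plate controls were negative control wells for no effect and 2.5 mM tranylcypromine positive control for full effect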
CYP2C9 act – human CYP2C9 activators, primary screen, biochemical, luminescence; Cytochrome P450 2C9 (Homo sapiens), P11712; recombinant CYP2C9, luciferin-H conversion; hits give high values; factor 1 = untreated enzyme, 0 = blocked; activation factor at 5 µM; hit rate 1.4% among 96,000;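 active = activation factor of 2 or more for CYP2C9 at a 5 µM dose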;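 note: 0 = sulfaphenazole-blocked wells and 1 = vehicle-only wells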
Active calls of the source: *; x = no result shown. An excerpt weighted towards active compounds, which were near 27% of everything screened.

SMILES | CYP2C9 inh | CYP2C19 activ | Cav3 T inh | CYP2C19 inh | CYP2C9 act
Cc1cc(C)c2c(n1)sc1c(=O)n(Cc3ccccc3Cl)nnc12 | 20 | 0.7 | x | 31 | 0.8
CCOc1ccccc1CNC(=O)C1CCN(C(=O)c2sccc2-n2cccc2)CC1 | -8 | 0.2 | 1.1 | 84* | 1.1
COc1ccc(/C=C/C(=O)c2sc(-c3ccc(Cl)cc3)nc2C)cc1 | 45 | 0.9 | -1.2 | 7 | 0.6
COc1ccc(CCNC(=O)CN(c2ccccc2OC)S(C)(=O)=O)cc1OC | 42 | 0.6 | 0.15 | 40 | 0.6
O=C(Oc1cccc2cccnc12)c1ccc(Br)o1 | -4 | 1.1 | 0.04 | -6 | 1
Nc1nc(SCC(=O)Nc2ccccc2Sc2ccccc2)n[nH]1 | 51* | 0 | -0.051 | 99* | 0.5
COc1ccc(-n2c(Cc3cccn3C)nnc2SCC(=O)Nc2nc(C)cs2)cc1 | 23 | 1 | x | 4 | 0.8
CCN(CC)C(C(=O)Nc1ccc(C(C)C)cc1)c1ccc2c(c1)OCO2 (stereo not drawn) | 29 | 0.9 | -4.9* | 14 | 0.7
Cc1ccc(C)c(CN2CCCN(C(=O)Cn3ncc4c3-c3ccccc3OC4)C2)c1 | 56* | 0.2 | -6* | 79* | 0.4
C=CCNC(=O)c1ccc(N(C)S(=O)(=O)c2ccc(OC)cc2)cc1 | 86* | 0.3 | -0.28 | 73* | 0.1
O=C(Nc1ccc(N2CCOCC2)cc1)C1(S(=O)(=O)c2ccccc2)CC1 | -1 | 0.9 | -0.041 | 10 | 1
O=C(NC1CCCC1)C1CC(=O)N(CCc2ccccc2)C1 (stereo not drawn) | 10 | 0.8 | -1.5 | 16 | 0.9
COc1ccc(-c2nc(CSCC(=O)N3CCc4ccccc4C3)c(C)o2)cc1OC | 16 | 0.8 | -0.49 | 16 | 0.8
O=C(OCn1nnc2ccccc2c1=O)c1cccs1 | -4 | 0.8 | -0.32 | 20 | 1
COc1ccccc1NC(=O)c1ccc(S(=O)(=O)N(C)C)cc1 | -2 | 0.9 | 0.94 | 10 | 1
Cc1c(NC(=O)c2ccccc2NS(=O)(=O)c2ccc(F)cc2)c(=O)n(-c2ccccc2)n1C | 52* | 0.8 | 0.13 | 25 | 0.5
CCOC(=O)CCc1c(C)c2ccc(OCc3nn[nH]n3)cc2oc1=O | 71* | 0.6 | 0.12 | 38 | 0.3
Cc1nc(-c2c(-c3ccc(O)cc3O)noc2C(F)(F)F)cs1 | -14 | 0.3 | -1.6 | 71* | 1.1
O=C(CCCN1C(=O)c2ccccc2C1=O)OC1CSCC1NC(=O)c1ccccc1 (stereo not drawn) | 3 | 0.3 | 0.019 | 70* | 1
NC(=O)c1ccsc1NC(=O)CSc1nnc(C2CC2)n1Cc1ccccc1 | 27 | 0.7 | x | 27 | 0.7
COc1ccc(-c2cc(C(=O)N/N=C/c3sccc3C)c3ccccc3n2)c(OC)c1 | 88* | 0.3 | -3.7 | 65* | 0.1
CC(C)Cc1[nH]c(=O)c(C#N)c2c1COC(C)(C)C2 | -10 | 0.5 | 0.78 | 46 | 1.1
Fc1ccc(NC(=S)Nc2ccc(F)c(Cl)c2)cc1Cl | 86* | 0 | -4.1* | 98* | 0.1
O=C(CCc1nc(-c2ccccc2)c(-c2ccccc2)o1)OCc1ccc(Br)cc1 | 81* | 0.4 | -3.5 | 58* | 0.2
Cc1ccc(N(CC(=O)NC2CCCCCC2)S(=O)(=O)c2c(C)nn(C)c2C)cc1 | 35 | 0.6 | 0.067 | 42 | 0.7
SMILES | CYP2C9 inh | CYP2C19 activ | Cav3 T inh | CYP2C19 inh | CYP2C9 act
CCC(C)C(=O)Nc1nc(C)c(-c2csc(Nc3cc(Cl)ccc3OC)n2)s1 (stereo not drawn) | 46 | 1 | -0.086 | 5 | 0.5
CCOC(=O)NNC1CC(=O)N(c2ccc(OC)cc2)C1=O (stereo not drawn) | 6 | 1 | 1.5 | -3 | 0.9
CCCCCCCC(=O)NNC(=O)c1ccc(F)cc1 | 6 | 0.7 | 1.2 | 35 | 0.9
Cc1ccc(-n2nnnc2-c2cnc3cc4c(cc3c2C)OCO4)cc1 | 22 | 0.8 | -0.61 | 19 | 0.8
CC(=O)Nc1ccc(C(=O)CS(=O)(=O)c2ccc(C)cc2)cc1 | 59* | 0.6 | 1.3 | 41 | 0.4
CCCc1cc(C(=O)N2CCN(c3ccccc3C)CC2)cs1 | 66* | 0.3 | -2.2 | 69* | 0.3
Cc1ccc(S(=O)(=O)/C(C#N)=C/c2c(N3CCC(C(N)=O)CC3)nc3ccccn3c2=O)cc1 | 92* | 0.7 | 2.5 | 31 | 0.1
Cc1cccc(C)c1-n1nnnc1SCSc1nnnn1-c1c(C)cccc1C | 77* | 0.7 | -0.69 | 33 | 0.2
O=C(CCN1C(=O)c2ccccc2C1=O)Nn1cnnc1 | 90* | 1 | -0.11 | -2 | 0.1
N=c1sccn1CC(=O)Nc1ccc(Cl)c(S(=O)(=O)N2CCOCC2)c1 | 25 | 1 | -0.11 | -3 | 0.7
CCCc1nc2ccccc2c(C(=O)OCC(=O)Nc2cccc(S(=O)(=O)N3CCOCC3)c2)c1CC | 44 | 0.5 | -0.5 | 46 | 0.6
COc1ccc2nc(NC(=O)c3cc(C)oc3C)sc2c1 | x | x | -0.04 | x | x
Cc1ccc(C(=O)ONc2ccc(N=NC(=O)c3ccccc3O)cc2)cc1 | 92* | 0 | -0.27 | 100* | 0.1
CCOC(=O)c1c(-c2ccc(OC)cc2)csc1NC(=O)CNCc1ccco1 | 70* | 0.5 | -1.5 | 53* | 0.3
COc1ccc(NC(=O)CSc2nnc(-c3ccccc3)n2Cc2ccco2)cc1OC | 28 | 0.8 | 0.35 | 16 | 0.7
Cn1c(SCCCC(=O)c2ccccc2)nnc1-c1ccncc1 | 54* | 0.3 | 0.89 | 68* | 0.5
O=C(C1CCN(S(=O)(=O)c2cccc3nsnc23)CC1)N1CCc2ccccc21 | 44 | 0.5 | 0.65 | 51* | 0.6
O=C(O)COc1ccccc1C1C2C(=O)N(c3ccc(F)cc3)C(=O)C2ON1c1ccccc1 (stereo not drawn) | 54* | 0.6 | 0.19 | 38 | 0.5
Cc1ccc(CNC(=O)CCCn2c(=O)c3ccccc3n(CC(=O)NC3CCCC3)c2=O)cc1 | 75* | 0.7 | -0.5 | 31 | 0.3
COC(=O)CCCNC(=O)OCc1ccc([N+](=O)[O-])cc1 | 13 | 0.6 | 0.43 | 35 | 0.9
Nc1nnc(SCC(=O)Nc2cc(C(F)(F)F)ccc2N2CCOCC2)s1 | 77* | 0.2 | 0.2 | 78* | 0.2
CCOC(=O)c1oc2ccc(Br)cc2c1CSc1nnc(C)s1 | 59* | 0.5 | -2.4 | 54* | 0.4
COc1ccc(-c2oc3ncn4nc(COc5ccccc5)nc4c3c2-c2ccc(OC)cc2)cc1 | 28 | 1.1 | -2.4 | -5 | 0.7
CCOC(=O)N1CCC(NC(=O)Cn2nc(Cc3ccncc3)c3ccccc3c2=O)CC1 | 77* | 0.4 | 0.31 | 55* | 0.2
CCOC(=O)c1ccc(NC(=O)Cn2cc3c(n2)CCC(C)C3)cc1 (stereo not drawn) | 11 | 0.8 | -0.35 | 19 | 0.9
SMILES | CYP2C9 inh | CYP2C19 activ | Cav3 T inh | CYP2C19 inh | CYP2C9 act
Cc1cc(C)nc(SCC(=O)Nc2ccc(N3CCOCC3)c(Cl)c2)n1 | 52* | 0.6 | x | 36 | 0.5
CCOc1ccc(-c2nnn(CCC(=O)O)n2)cc1OC | 5 | 1 | -0.44 | 0 | 1
Nn1c(SCc2cn3ccsc3n2)nnc1-c1ccncc1 | 8 | 0.4 | 0.32 | 65* | 0.9
COc1cc(C(=S)N2CCCCC2)ccc1O | 41 | 0.6 | 0.94 | 36 | 0.6
N#Cc1ccc(Oc2ccc(C(N)=O)cc2)cc1C#N | 21 | 0.9 | 0.16 | 10 | 0.8
CC(=O)N1c2ccccc2C(=O)C1N1CCCCC1 (stereo not drawn) | -3 | 0.6 | -0.6 | 44 | 1
COc1ccc(C(=O)Nn2c(SCC(=O)NC3CCCC3)nc3ccccc3c2=O)cc1 | 18 | 1 | -1.2 | -2 | 0.8
COc1ccc2nc(Nc3ccc4c(c3)OCO4)sc2c1 | 21 | 0.3 | -0.41 | 65* | 0.8
Cc1ccccc1NC(=O)c1ccc(CN2CCC(Cc3ccccc3)CC2)cc1 | 27 | 0.8 | -7.1* | 18 | 0.7
O=C(Nc1ccccc1OC(F)F)c1ccc(Br)o1 | 20 | 0.5 | x | 49 | 0.8
COc1ccc(OC)c(NC(=O)CC(NCCC2=CCCCC2)C(=O)O)c1 (stereo not drawn) | 34 | 1 | x | 4 | 0.7
Cc1cc(C)n(-c2ccc(C(=O)N3CCc4ccccc43)cc2)n1 | -103 | 0.6 | 0.98 | 41 | 2*

Assay outcomes: PubChem, several laboratories
